Screening data as filed in PubChem BioAssay.
HTR5A inv ctr – inverse agonist of human HTR5A in OPRM1-OPRD1 counter-screen; P47898; HTR5A cell line, luminescence, inverse agonism; inhibition, % at 9.3 µM; 340,000 tested, 0.083% active; in the data active means inhibition mostly above about 23%, no sharp cut-off; inactive means mostly below about 18%
m5-HT2A agonist – agonists of mouse serotonin 5-HT2A receptor (HTR2A). activation, % at 7.6 µM. 360,000 tested, 0.66% active. P35363. CHO-K1 mHTR2A beta-arrestin complementation, luminescence; percent of 30 µM serotonin response;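 active means activation above a run cutoff, the mean activation of all tested compounds plus 3 SD, cut at about 14% in these data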
OPRM1-OPRD1 ag – OPRM1-OPRD1 heterodimerization agonism | cells, luminescence | activation, % at 9.3 µM | 340,000 tested, 0.3% active; in the data active means activation above about 18%
HTR5A ag ctr – counter-screen for OPRM1-OPRD1 agonists: human HTR5A agonism; 340,000 tested, 0.61% active; P47898; activation, % at 9.3 µM; HTR5A agonist assay, luminescence, cell-based; in the data active means activation mostly above about 9.5%, no sharp cut-off; inactive means mostly below about 7.6%
sPLA2-III inh – Inhibits HGIII-sPLA2 liposome hydrolysis, primary screen. QFRET BODIPY PC-A2 liposome hydrolysis, fluorescence. inhibition, % at 12.2 µM. 370,000 tested, 0.56% active. AID 743126;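 active means inhibition above mean plus 3 SD of compounds lying within the high and low control bounds, cut at about 19% in these data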
OPRM1-OPRD1 inv – inverse agonists of human mu-delta opioid receptor heterodimerization; inhibition, % at 9.3 µM; cell-based MOR-DOR heterodimer luminescence, inverse agonism; P35372+P41143; 340,000 tested, 0.21% active; in the data active means inhibition above about 22%, passing the limit was not always enough
hGIII sPLA2 conf – human GIII-sPLA2 inhibition, confirmation. recombinant hGIII-sPLA2, BODIPY PC-A2 QFRET fluorescence. inhibition, % at 12.2 µM. shares compounds with sPLA2-III inh. 2,000 tested, 34% active;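 active means mean inhibition across triplicates above the hit cutoff set in the earlier primary screen, cut at about 19% in these data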
535nm interf – optically interferes with 535nm fluorescence in sPLA2 counter-screen | 2,000 tested, 8.5% active | shares compounds with sPLA2-III inh | BODIPY FL product fluorescence interference, QFRET | inhibition, % at 12.2 µM;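 active means average inhibition above the solvent-only control mean plus 3 SD, cut at about 6% in these data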
BODIPY interf DR – interferes with 535nm fluorescence in dose response counter-screen. shares compounds with sPLA2-III inh. BODIPY FL product fluorescence interference, cell-free. 240 tested, under 10 active. IC50, µM;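 active means IC50 at or below 10 µM; inactive means IC50 above 10 µM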
Each line names hits and unclear results; the compound was inactive in the other large screens (follow-up assays come after a bar, where shown). The list is not random: actives were taken first. Their share in the collection is about 2.2%.

CCCC(=O)NC(c1ccc(Cl)cc1)c1ccc2cccnc2c1O (stereo not given)	sPLA2-III inh 22.2 | hGIII sPLA2 conf 24.1 | 535nm interf inactive
COc1cc(C2Nc3cc(C)c(C)cc3NC3=C2C(=O)CC(C)(C)C3)ccc1OC(C)=O (stereo not given)	sPLA2-III inh 24.3 | hGIII sPLA2 conf inactive | 535nm interf inactive
CCS(=O)(=O)N1CCC(C(=O)NCc2cccnc2)CC1	sPLA2-III inh 20 | hGIII sPLA2 conf inactive | 535nm interf inactive
Oc1ccccc1N=Nc1nc(-c2ccccc2)c(-c2ccccc2)[nH]1	sPLA2-III inh 27.7 | hGIII sPLA2 conf inactive | 535nm interf 15.6
CCCCOC(=O)Nc1ccccc1C(=O)N1CCCC1	sPLA2-III inh 21.7 | hGIII sPLA2 conf inactive | 535nm interf inactive
CN1C2=N[C@@H](c3ccccc3)CC(=O)N2/C(=C\c2ccccc2)[C@H]1c1ccccc1	none (no result: HTR5A inv ctr, m5-HT2A agonist, OPRM1-OPRD1 ag, HTR5A ag ctr, OPRM1-OPRD1 inv)
COC(=O)Nc1ccccc1C(=O)N1CCCCC1	none
Cn1cccc1CC(=O)NNC(=S)Nc1ccccc1Cl	sPLA2-III inh 25.3 | hGIII sPLA2 conf 29.5 | 535nm interf inactive | BODIPY interf DR inactive
CCN(CC)c1ccc(-c2nc3cnccn3c2NC2CCCC2)cc1	sPLA2-III inh 21.2 | hGIII sPLA2 conf 27.0 | 535nm interf inactive
O=[n+]1cc(-c2ccc(F)cc2)n([O-])c2c1CCC2	none
O=C(O)c1ccc(-c2nc(-c3ccccc3)c(-c3ccccc3)[nH]2)cc1	none
COC(=O)[C@]12C=CCN1[C@@H](c1ccc(OC)c(OC)c1)c1c(c3ccccc3n1S(=O)(=O)c1ccc(C)cc1)C2	none (no result: HTR5A inv ctr, m5-HT2A agonist, OPRM1-OPRD1 ag, HTR5A ag ctr, OPRM1-OPRD1 inv)
COc1cc(C=Nn2c(-c3ccc(F)cc3)n[nH]c2=S)ccc1OCc1ccccc1	none (no result: HTR5A inv ctr, m5-HT2A agonist, OPRM1-OPRD1 ag, HTR5A ag ctr, OPRM1-OPRD1 inv)
Cn1cccc1CC(=O)NNC(=S)Nc1ccc(Cl)cc1	sPLA2-III inh 23.6 | hGIII sPLA2 conf 27.2 | 535nm interf inactive
O=C(NC(=S)Nc1ccc2oc(=O)ccc2c1)c1cc2ccccc2o1	sPLA2-III inh 22.3 | hGIII sPLA2 conf inactive | 535nm interf inactive
CC(=O)Nc1sc2c(c1C(c1ccccn1)N1CCCC1)CCCC2 (stereo not given)	none
COc1ccc(-c2c(Cc3ccccc3)nc(NC(=O)c3ccccc3)n2C)cc1	sPLA2-III inh 19 (no result: HTR5A inv ctr, m5-HT2A agonist, OPRM1-OPRD1 ag, HTR5A ag ctr, OPRM1-OPRD1 inv) | hGIII sPLA2 conf inactive | 535nm interf inactive
O=c1cc(C(F)(F)C(F)F)oc2ccccc12	sPLA2-III inh 25 | hGIII sPLA2 conf inactive | 535nm interf inactive
COc1ccc(NC(=S)c2ccc(N(C)C)cc2)cc1	sPLA2-III inh 19.8 | hGIII sPLA2 conf inactive | 535nm interf inactive
O=C(NCC(c1ccco1)N1CCCC1)c1ccccc1F (stereo not given)	none
C/C(=N\NC(=O)COc1cccc(C)c1)c1ccc2ccccc2c1O	sPLA2-III inh 22.3 | hGIII sPLA2 conf 38.8 | 535nm interf 6.0
Cc1ccc(-n2c(Cc3cccs3)nnc2SCc2ccc(C#N)cc2)cc1	none (no result: HTR5A inv ctr, m5-HT2A agonist, OPRM1-OPRD1 ag, HTR5A ag ctr, OPRM1-OPRD1 inv)
CC(C)CN1CN2Cc3cc(F)ccc3C2CS1(=O)=O (stereo not given)	none (no result: HTR5A inv ctr, m5-HT2A agonist, OPRM1-OPRD1 ag, HTR5A ag ctr, OPRM1-OPRD1 inv)
O=C(Nc1nc(Cc2ccccc2)c(-c2ccccc2)n1Cc1ccccc1)c1ccccc1	sPLA2-III inh 20 (no result: HTR5A inv ctr, m5-HT2A agonist, OPRM1-OPRD1 ag, HTR5A ag ctr, OPRM1-OPRD1 inv) | hGIII sPLA2 conf inactive | 535nm interf inactive
O=S(=O)(N/N=C/c1ccccc1F)c1ccccc1	none
C/C(=N\N=C1\NC(=O)CC(C(=O)O)S1)c1ccc(F)cc1 (stereo not given)	none
CCC(=O)Nc1cccc(NC(=S)NC(=O)c2ccc(Cl)cc2Cl)c1	sPLA2-III inh 21.0 | hGIII sPLA2 conf inactive | 535nm interf inactive
